The test system of test [1] is Jurkat. Put plainly: mean cell size (FSC-A) relative to DMSO control (fraction of control); higher = larger cells. The settings on record: 48 h. A digest of the protocol: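 Jurkat cells at 600 cells/µl were incubated for 1 h and then treated for 48h with the Enzo Screen-Well FDA Approved Drug Library v2.0 at 25µM, with DMSO at 0.9% (v/v) final. Compounds that reduced counts below 20% of controls were retested in 10-fold dilutions down to 25nM. Cell count and mean cell size, taken as forward scatter area, were measured by flow cytometry relative to solvent-only controls. Each plate carried 6-12 controls, and values are means of 3 biological replicates.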

The test system of test [2] is Jurkat. Briefly: cell count relative to DMSO control (fraction of control); higher = more cells (less growth inhibition). As to conditions: 48 h.

Structures can show the parent of a compound that is named as a salt. ± gives the standard deviation.

With `CN(C/C=C/c1ccccc1)Cc1cccc2ccccc12` [Naftifine·HCl] (concentration: 25 µM), in the test on Jurkat [1], the mean cell size was determined as 0.956 ± 0.028. This compound also gave a cell count with Jurkat [2] of 0.848 ± 0.089.
The matching figures for `O=C(O)C(=O)O.[NH-][C@@H]1CCCC[C@H]1[NH-].[Pt+2]` [Oxaliplatin] (concentration: 25 µM): 1.01 ± 0.034 and 0.326 ± 0.057.
The matching figures for `CC(=O)O[C@H]1C(=O)[C@@]2(C)[C@H]([C@H](OC(=O)c3ccccc3)[C@]3(O)C[C@H](OC(=O)[C@H](O)[C@@H](NC(=O)c4ccccc4)c4ccccc4)C(C)=C1C3(C)C)[C@]1(OC(C)=O)CO[C@@H]1C[C@@H]2O` [Paclitaxel (Taxol)] (concentration: 25 nM): 1.07 ± 0.022 and 0.4 ± 0.048.
The matching figures for `CC(=O)Oc1ccc(C(c2ccc(OC(C)=O)cc2)c2ccccn2)cc1` [Bisacodyl] (concentration: 25 µM): 0.915 ± 0.013 and 0.813 ± 0.09.
On to `O=C1CC2(CCCC2)CC(=O)N1CCCCN1CCN(c2ncccn2)CC1` [Buspirone·HCl] (concentration: 25 µM), for which the mean cell size with Jurkat [1] stood at 0.9275 ± 0.0078. Besides, the cell count in the test with Jurkat [2] was found to be 0.96 ± 0.097.
On to `NC(=O)c1cnccn1` [Pyrazinamide] (concentration: 25 µM), for which, in the test on Jurkat [1], the mean cell size is 1 ± 0.031. In addition, the cell count in the test on Jurkat [2] amounted to 0.808 ± 0.066.
As to `CNS(=O)(=O)CCc1ccc2[nH]cc(C3CCN(C)CC3)c2c1` [Naratriptan·HCl] (concentration: 25 µM), the mean cell size with Jurkat [1] came out at 0.95 ± 0.019. Moreover, the cell count in the test with Jurkat [2] was found to be 0.951 ± 0.065.
The corresponding values for `O=C(O)c1cn(C2CC2)c2cc(N3CCNCC3)c(F)cc2c1=O` [Ciprofloxacin] (concentration: 25 µM) are 0.9157 ± 0.008 and 1.04 ± 0.13.
Compound `Clc1ccc(C(Cn2ccnc2)OCc2csc3c(Cl)cccc23)c(Cl)c1` (stereo not drawn) [Sertaconazole] (concentration: 25 µM) gave a mean cell size with Jurkat [1] of 1.04 ± 0.05. In the test on Jurkat [2], this compound came in with a cell count of 0.801 ± 0.11.
With `CC(=O)CCCCn1c(=O)c2c(ncn2C)n(C)c1=O` [Pentoxifylline] (concentration: 25 µM), the mean cell size in the test with Jurkat [1] was determined as 0.977 ± 0.028. In the test on Jurkat [2], this compound had a cell count of 1.09 ± 0.12.
The matching figures for `CC(=O)N(O)CCCCCNC(=O)CCC(=O)N(O)CCCCCNC(=O)CCC(=O)N(O)CCCCCN` [Deferoxamine Mesylate] (concentration: 25 µM): 1.09 ± 0.053 and 0.496 ± 0.062.
The corresponding values for `COCCOC(=O)C1=C(C)NC(C)=C(C(=O)OC(C)C)C1c1cccc([N+](=O)[O-])c1` (stereo not drawn) [Nimodipine] (concentration: 25 µM) are 0.938 ± 0.027 and 0.628 ± 0.17.
As for `CC1=C(/C=C/C(C)=C/C=C/C(C)=C\C(=O)O)C(C)(C)CCC1` [Isotretinoin (13-Cis-Retinoic Acid)] (concentration: 25 µM), in the test with Jurkat [1], the mean cell size was determined as 0.864 ± 0.03. Besides, in the test with Jurkat [2], the cell count is 1.02 ± 0.11.
The matching figures for `Cn1ccnc1S` [Methimazole] (concentration: 25 µM): 0.951 ± 0.011 and 0.842 ± 0.092.
The corresponding values for `COc1ccc(C[C@@H]2c3cc(OC)c(OC)cc3CC[N@+]2(C)CCC(=O)OCCCCCOC(=O)CC[N@@+]2(C)CCc3cc(OC)c(OC)cc3[C@H]2Cc2ccc(OC)c(OC)c2)cc1OC` [Cisatracurium Besylate] (concentration: 25 µM) are 1.004 ± 0.009 and 0.624 ± 0.064.
The corresponding values for `CN(C)/N=N/c1[nH]cnc1C(N)=O` [Dacarbazine] (concentration: 25 µM) are 0.981 ± 0.048 and 0.836 ± 0.093.
As to `CN1C(=O)CC(C)(c2ccccc2)C1=O` (stereo not drawn) [Methsuximide] (concentration: 25 µM), the mean cell size in the test on Jurkat [1] was 1.03 ± 0.03. This compound also returned a cell count with Jurkat [2] of 0.752 ± 0.068.
In the test with Jurkat [1], `C=CC1=C(C(=O)O)N2C(=O)[C@@H](NC(=O)/C(=N\OCC(=O)O)c3csc(N)n3)[C@H]2SC1` [Cefixime] (concentration: 25 µM) displayed a mean cell size of 0.977 ± 0.018. Further, the cell count with Jurkat [2] is 0.846 ± 0.069.
The matching figures for `CCN(Cc1ccncc1)C(=O)C(CO)c1ccccc1` (stereo not drawn) [Tropicamide] (concentration: 25 µM): 0.973 ± 0.019 and 0.925 ± 0.05.
The corresponding values for `CCC(=O)O[C@]1(C(=O)CCl)[C@@H](C)C[C@H]2[C@@H]3C[C@H](F)C4=CC(=O)C=C[C@]4(C)[C@@]3(F)[C@@H](O)C[C@@]21C` [Halobetasol Propionate] (concentration: 25 µM) are 0.971 ± 0.034 and 0.883 ± 0.12.
The corresponding values for `CC1=C(C(=O)O)N2C(=O)[C@@H](NC(=O)[C@H](N)c3ccc(O)cc3)[C@H]2SC1` [Cefadroxil] (concentration: 25 µM) are 0.937 ± 0.014 and 0.895 ± 0.079.
For the compound `CC(C)(C)NCC(O)c1ccc(O)c(CO)c1` (stereo not drawn) [Salbutamol Hemisulfate] (concentration: 25 µM), the mean cell size in the test on Jurkat [1] came out at 1.01 ± 0.056. In the test with Jurkat [2], the cell count amounted to 0.916 ± 0.11.
Turning to `O=C1NC(=O)C(c2ccccc2)(c2ccccc2)N1` [Phenytoin] (concentration: 25 µM), the mean cell size in the test on Jurkat [1] worked out at 0.978 ± 0.042. This compound also yielded a cell count in the test on Jurkat [2] of 0.74 ± 0.12.
For `COC(=O)N[C@H](C(=O)N[C@@H](Cc1ccccc1)[C@@H](O)CN(Cc1ccc(-c2ccccn2)cc1)NC(=O)[C@@H](NC(=O)OC)C(C)(C)C)C(C)(C)C` [Atazanavir] (concentration: 25 µM), the mean cell size in the test with Jurkat [1] came to 1.04 ± 0.052. The cell count in the test on Jurkat [2] is 0.658 ± 0.054.

Values taken from the supplement of paper PMC4709259.
